Test [1] can be described thus: antimalarial activity against Dd2 strain (AID 2302;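 active = growth inhibition above 50% at the single 2 µM test dose, taken to imply half-maximal potency below 2 µM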;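 also: 0% = DMSO untreated growth and 100% = chloroquine plus artemisinin killed control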). Conditions: P. falciparum Dd2 in RBCs, LDH growth readout, 72 h; at 2 µM; hits give high values.
The nature of test [2]: HepG2 cytotoxicity, primary screen, cytotoxicity control for P. falciparum antimalarial project, cell-based, ATP luminescence (AID 2303;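 active = inhibition above 50%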;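 also: 0% = DMSO wells and 100% = digitonin-killed cells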). Conditions: HepG2 viability, 24-48 h, at 10 µM, hits give high values.
Test [3] deals with L-lactate dehydrogenase (Plasmodium falciparum (isolate CDC / Honduras)) (UniProt Q27743). Put plainly: PfLDH activity inhibition – cell lysate, 3D7 strain, counter-screen for P. falciparum growth inhibition project (AID 2304).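 Also: 0% = vehicle and 100% = reference inhibitor.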 To be noted: P. falciparum 3D7 crude extract, LDH APAD/NBT absorbance; at 2 µM; hits give high values. For orientation: Counterscreens check selectivity or assay interference.
Sequence of L-lactate dehydrogenase (Plasmodium falciparum (isolate CDC / Honduras)) (Q27743 whole entry, looked up): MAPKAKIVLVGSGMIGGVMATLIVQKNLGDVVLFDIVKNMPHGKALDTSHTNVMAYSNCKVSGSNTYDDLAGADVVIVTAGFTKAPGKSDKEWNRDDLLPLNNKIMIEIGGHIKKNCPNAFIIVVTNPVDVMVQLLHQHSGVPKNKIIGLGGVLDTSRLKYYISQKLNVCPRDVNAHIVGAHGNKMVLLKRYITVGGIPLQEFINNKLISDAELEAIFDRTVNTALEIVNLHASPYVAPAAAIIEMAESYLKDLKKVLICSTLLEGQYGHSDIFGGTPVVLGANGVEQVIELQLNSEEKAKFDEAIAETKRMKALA

Test [4] is described as follows: inhibition of 3D7 malaria parasite growth – strain 3D7 (AID 2306).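 Also: 0% = DMSO wells and 100% = chloroquine plus artemisinin control wells.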 To be noted: P. falciparum 3D7 erythrocytic growth, LDH absorbance, 72 h; at 2 µM; hits give high values.
Test [5] has as its target Calcium-dependent protein kinase 1 (Plasmodium falciparum (isolate 3D7)) (UniProt P62344). The test is described as follows: PfCDPK1 kinase inhibitors, biochemical, TCAMS library (AID 1159585; cut-off not given, nearly all actives have IC50 up to about 0.98 µM;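 also: inhibitors leave more ATP so luminescence rises with inhibition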). To be noted: recombinant PfCDPK1, Kinase-Glo ATP depletion luminescence. For orientation: Kinase-Glo measures the ATP left after a reaction by luminescence.
Test [6] addresses Plasmodium falciparum protein kinase 6 (PK6, PF3D7_1337100) (UniProt Q8IDW1). Put plainly: PfPK6 kinase inhibitors, biochemical, TCAMS library (AID 1159586). To be noted: recombinant PfPK6, Kinase-Glo ATP depletion luminescence.
In test [7] the target is Protein kinase 7 (PK7), Plasmodium falciparum 3D7 (PF3D7_0213400) (UniProt Q7YTF7). Put plainly: inhibition of Plasmodium PK7 catalytic activity – biochemical, TCAMS antimalarial set, Kinase-Glo luminescence (AID 1159587). To be noted: recombinant PfPK7, Kinase-Glo ATP depletion luminescence.
Sequence of Protein kinase 7 (PK7), Plasmodium falciparum 3D7 (PF3D7_0213400) (Q7YTF7 1-343): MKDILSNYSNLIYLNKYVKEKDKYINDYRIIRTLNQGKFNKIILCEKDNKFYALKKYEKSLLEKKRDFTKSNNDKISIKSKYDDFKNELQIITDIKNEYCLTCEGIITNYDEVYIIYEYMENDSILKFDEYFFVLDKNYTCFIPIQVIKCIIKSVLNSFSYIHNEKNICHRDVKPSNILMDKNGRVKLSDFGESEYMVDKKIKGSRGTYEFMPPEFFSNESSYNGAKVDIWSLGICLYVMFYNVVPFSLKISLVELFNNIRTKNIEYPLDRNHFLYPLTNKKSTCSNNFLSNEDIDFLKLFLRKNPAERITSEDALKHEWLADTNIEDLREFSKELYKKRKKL
Test [8] deals with Calcium-dependent protein kinase 4 (Plasmodium falciparum (isolate 3D7)) (UniProt Q8IBS5). The test is described as follows: PfCDPK4 kinase inhibitors, biochemical, TCAMS library (AID 1159588; cut-off not given, nearly all actives have IC50 up to about 0.91 µM). To be noted: recombinant PfCDPK4, Kinase-Glo ATP depletion luminescence.
Sequence of Calcium-dependent protein kinase 4 (Plasmodium falciparum (isolate 3D7)) (Q8IBS5 whole entry, looked up): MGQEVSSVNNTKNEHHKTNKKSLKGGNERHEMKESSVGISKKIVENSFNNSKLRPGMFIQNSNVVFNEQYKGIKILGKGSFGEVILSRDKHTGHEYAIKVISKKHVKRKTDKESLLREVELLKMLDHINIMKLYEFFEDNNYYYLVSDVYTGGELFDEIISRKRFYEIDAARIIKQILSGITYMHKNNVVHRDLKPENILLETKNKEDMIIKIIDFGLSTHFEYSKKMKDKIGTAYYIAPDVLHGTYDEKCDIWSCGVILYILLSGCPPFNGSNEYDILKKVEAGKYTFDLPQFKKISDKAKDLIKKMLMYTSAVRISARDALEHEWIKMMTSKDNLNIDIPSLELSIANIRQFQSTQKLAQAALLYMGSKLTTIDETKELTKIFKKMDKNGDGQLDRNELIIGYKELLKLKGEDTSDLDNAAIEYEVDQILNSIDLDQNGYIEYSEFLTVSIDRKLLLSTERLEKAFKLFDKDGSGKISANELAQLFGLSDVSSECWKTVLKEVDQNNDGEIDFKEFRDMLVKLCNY

In general, inhibition refers to the change of the read-out against control, counted positive when it falls.

Unmarked numbers belong to inactive results. For some of these results: Results with a measured potency or affinity are listed apart. Active and inactive are the calls of the source. Unless noted, no rule for the calls is given here.

Sequence of Plasmodium falciparum protein kinase 6 (PK6, PF3D7_1337100) (Q8IDW1 1-305): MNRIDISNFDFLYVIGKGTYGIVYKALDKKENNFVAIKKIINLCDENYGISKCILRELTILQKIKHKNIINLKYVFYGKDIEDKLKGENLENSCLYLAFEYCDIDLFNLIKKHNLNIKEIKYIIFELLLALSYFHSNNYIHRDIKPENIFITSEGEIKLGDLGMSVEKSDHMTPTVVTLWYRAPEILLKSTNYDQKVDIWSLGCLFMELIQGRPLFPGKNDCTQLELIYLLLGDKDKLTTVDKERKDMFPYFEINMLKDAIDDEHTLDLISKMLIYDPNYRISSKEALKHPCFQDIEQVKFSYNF
Sequence of Calcium-dependent protein kinase 1 (Plasmodium falciparum (isolate 3D7)) (P62344 whole entry, looked up): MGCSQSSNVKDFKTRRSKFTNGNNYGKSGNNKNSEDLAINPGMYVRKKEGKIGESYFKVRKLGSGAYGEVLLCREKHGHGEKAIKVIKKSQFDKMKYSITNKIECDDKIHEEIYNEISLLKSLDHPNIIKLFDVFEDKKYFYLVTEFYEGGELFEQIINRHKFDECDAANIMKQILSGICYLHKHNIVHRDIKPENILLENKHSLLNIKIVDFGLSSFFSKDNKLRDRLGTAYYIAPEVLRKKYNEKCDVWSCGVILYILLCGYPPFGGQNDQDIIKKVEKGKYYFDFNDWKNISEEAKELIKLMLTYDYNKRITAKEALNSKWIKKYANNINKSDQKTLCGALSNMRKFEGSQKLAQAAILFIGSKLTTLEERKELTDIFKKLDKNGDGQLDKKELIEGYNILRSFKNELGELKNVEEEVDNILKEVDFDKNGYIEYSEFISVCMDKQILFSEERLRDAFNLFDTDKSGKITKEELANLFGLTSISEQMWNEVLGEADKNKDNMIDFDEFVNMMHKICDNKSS

Consider `O=C(Nc1cccc(C(F)(F)F)c1)NC1CCN(c2ccnc3ccccc23)C1` (stereo not given), for which the growth inhibition in test [1] is 69% (active); in test [4] it was 101% (active). In addition, the inhibition in test [2] was 23%; in test [3] it was -2%. Also, the outcome in test [5], in test [6], in test [7] and in test [8] was inactive.
Regarding `c1ccc(CN2CCC(NCc3ccc(-c4cncc5ccccc45)cc3)CC2)cc1`, the growth inhibition is 19% in test [1] and 98% (active) in test [4]. The inhibition in test [2] was 21%; in test [3], -3%. Besides, the outcome in test [5], in test [6], in test [7] and in test [8] was inactive.
Take `CCCCNc1nccc2ccc(-c3ccncc3)cc12`: the growth inhibition in test [1] was 1%; in test [4], 93% (active). Moreover, the inhibition is 6% in test [2] and 1% in test [3]. Besides, the result in test [5], in test [6], in test [7] and in test [8] was inactive.
As for `CCOc1ccc(/C=C/C(=O)Nc2cccc3c2CCN(C)C3)cc1`, the growth inhibition is 3% in test [1] and 92% (active) in test [4]. Also, the results for the inhibition in test [2] and in test [3] were -2% and 0%, respectively. Also, the outcome in test [5], in test [6], in test [7] and in test [8] was inactive.
In the case of `COc1ccc(NC(=O)/C=C/c2ccccc2Cl)cc1OCCN1CCC(N(C)C)CC1`, the growth inhibition is 19% in test [1] and 89% (active) in test [4]. Besides, the inhibition in test [2] was 18%; in test [3] it was -2%. Also, the outcome in test [5], in test [6], in test [7] and in test [8] was inactive.
`O=C(N[C@@H](Cc1ccccc1)C(=O)NCCN1CCOCC1)c1ccc(O)c(-c2ccc(Cl)c(Cl)c2)c1`: the values for the growth inhibition in test [1] and in test [4] were 31% and 97% (active), respectively. Besides, the inhibition is -4% in test [2] and 5% in test [3]. The outcome in test [5], in test [6], in test [7] and in test [8] was inactive.
In the case of `CN(C)C(=O)c1ccc(CN(Cc2ccc(OC(C)(C)C)cc2)Cc2ccc3c(c2)OCCO3)cc1`, the growth inhibition in test [1] is 96% (active); in test [4], 95% (active). For the same molecule, the values for the inhibition in test [2] and in test [3] were -5% and 1%, respectively. Further, the outcome in test [5], in test [6], in test [7] and in test [8] was inactive.
Consider `FC(F)(F)c1ccc2nc(-c3cccc(-c4cccc(CNCC5CCCO5)c4)c3)[nH]c2c1` (stereo not given), for which the growth inhibition is 96% (active) in test [1] and 100% (active) in test [4]. For the same molecule, the inhibition in test [2] was 23%; in test [3] it was -2%. Further, the outcome in test [5], in test [6], in test [7] and in test [8] was inactive.
For `CN1CCN(CCCCCCNc2c3ccccc3nc3ccccc23)CC1`, the growth inhibition is -4% in test [1] and 101% (active) in test [4]. For the same molecule, the inhibition in test [2] was 35%; in test [3], -3%. Further, the result in test [5], in test [6], in test [7] and in test [8] was inactive.
On to `O=C(Nc1nc2cc(S(=O)(=O)NCCc3ccc(F)cc3)ccc2n1CCCn1ccnc1)c1ccc(Cl)cc1`, for which the growth inhibition in test [1] is 55% (active); in test [4], 100% (active). Besides, the inhibition was 18% in test [2] and 3% in test [3]. For the same molecule, the outcome in test [5], in test [6], in test [7] and in test [8] was inactive.
Take `CCc1c(CCNCCCC(C)CCNCCc2ccc(OC)c(OC)c2CC)ccc(OC)c1OC` (stereo not given): the growth inhibition in test [1] was 27%; in test [4], 100% (active). Moreover, the inhibition was 99% (active) in test [2] and 1% in test [3]. In addition, the result in test [5], in test [6], in test [7] and in test [8] was inactive.
Consider `CC(C)CCn1c(Sc2ccc([N+](=O)[O-])cc2C(F)(F)F)nnc1-c1ccccc1Cl`, for which the growth inhibition is 43% in test [1] and 99% (active) in test [4]. The inhibition in test [2] was -5%; in test [3], 6%. Further, the result in test [5], in test [6], in test [7] and in test [8] was inactive.
For `CN(c1ccc(C(=O)N[C@@H](CCC(=O)O)C(=O)O)cc1)S(=O)(=O)c1ccc2nc(N)[nH]c(=O)c2c1`, the growth inhibition was 3% in test [1] and 97% (active) in test [4]. Besides, the inhibition in test [2] was 16%; in test [3], 2%. The outcome in test [5], in test [6], in test [7] and in test [8] was inactive.
Turning to `CCCCCCOc1ccc(C(=O)NCCCC2CCN(CCCCCNC(=O)C=Cc3ccc(Cl)c(Cl)c3)CC2)cc1`, the growth inhibition is 25% in test [1] and 94% (active) in test [4]. Besides, the inhibition in test [2] was 22%; in test [3] it was -2%. The result in test [5], in test [6], in test [7] and in test [8] was inactive.
For the molecule `Clc1ccccc1CCNCC1CCN(CC2CCCCC2)CC1`, the growth inhibition in test [1] was 38%; in test [4], 97% (active). Also, the inhibition in test [2] is 45%; in test [3], -5%. In addition, the outcome in test [5], in test [6], in test [7] and in test [8] was inactive.
Turning to `COc1ccc(CCNC(=O)c2cc(C)ccc2O)cc1-c1ccc(C(C)(C)C)cc1`, the growth inhibition in test [1] is 94% (active); in test [4] it was 97% (active). Moreover, the inhibition in test [2] was 1%; in test [3], -6%. Besides, the result in test [5], in test [6], in test [7] and in test [8] was inactive.
Consider `CCN(CC)CCN(Cc1ccc(-c2ccc(Cl)cc2)cc1)C(=O)Cn1cc(CN(C)C)c(=O)nc1SCc1ccc(F)cc1`, for which the growth inhibition in test [1] and in test [4] was 99% (active) in each case. The inhibition is 49% in test [2] and 1% in test [3]. Also, the result in test [5], in test [6], in test [7] and in test [8] was inactive.
For the molecule `Clc1ccc(C2CCN(CCCOc3ccc4c(c3)CCNCC4)CC2)cc1`, the figures for the growth inhibition in test [1] and in test [4] were 28% and 98% (active), respectively. For the same molecule, the inhibition in test [2] was 93% (active); in test [3], -8%. In addition, the result in test [5], in test [6], in test [7] and in test [8] was inactive.
On to `CC(C)NCc1ccc(-c2ccc(-c3nc4ccc(C(F)(F)F)cc4[nH]3)s2)cc1`, for which the growth inhibition is 94% (active) in test [1] and 101% (active) in test [4]. The inhibition in test [2] is 30%; in test [3], 1%. Further, the outcome in test [5], in test [6], in test [7] and in test [8] was inactive.
Turning to `COc1ccc2ncc(Cl)c(N3CCC(CCNCc4ccc5c(n4)NC(=O)CS5)CC3)c2c1`, the results for the growth inhibition in test [1] and in test [4] were 82% (active) and 89% (active), respectively. Moreover, the inhibition is 33% in test [2] and 0% in test [3]. The result in test [5], in test [6], in test [7] and in test [8] was inactive.

(Values after PubChem BioAssay.)
